Many of the other results were omitted from the sample, so hits are more common in it than they were.
RVFV N-RNA FP = RVFV nucleocapsid-RNA interaction inhibition. P21700. RVFV N-RNA binding, fluorescence polarization; active compounds read low. % bound, % (concentration not given with the values). 20,000 compounds, 0.1% hits; in the data active = % bound below about 75%
Target sequence (P21700 whole entry, looked up): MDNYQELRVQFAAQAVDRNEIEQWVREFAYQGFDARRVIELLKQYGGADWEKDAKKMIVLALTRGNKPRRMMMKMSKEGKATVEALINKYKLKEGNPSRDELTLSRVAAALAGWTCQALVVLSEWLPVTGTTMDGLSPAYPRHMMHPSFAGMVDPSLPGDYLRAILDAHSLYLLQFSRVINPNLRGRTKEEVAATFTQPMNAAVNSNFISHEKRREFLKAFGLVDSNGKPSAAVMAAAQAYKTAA
Hits are given with their value; - = inactive; ! = not active in a repeat.

SMILES | RVFV N-RNA FP
CC(=O)N1CCN(C(=O)Nc2c[nH]c3ccccc23)CC1 | -
O=C(O)/C=C/C(=O)Nc1ccc(C(F)(F)F)cc1 | -
CCCN1CCC2(CC1)C1CN(CCC)CC=C1C(C#N)=C(N)C2(C#N)C#N (centres undefined) | 54
Cc1ccccc1N1CCn2c1nc1c2c(=O)n(C)c(=O)n1C | -
NCCCn1cc(C2=C(c3c[nH]c4ccccc34)C(=O)NC2=O)c2ccccc21 | -
CC1CCN(CCCC(=O)c2ccc(F)cc2)CC1 | -
CC[C@@]1(O)C(=O)OCc2c1cc1n(c2=O)Cc2cc3c(CN(C)C)c(O)ccc3nc2-1 | 44
Cc1cc(=O)[nH]c2sc3c(=O)cc(C(F)(F)F)[nH]c3c12 | -
Cc1ccc(C(=O)Nc2ccc(S(=O)(=O)O)c3cc(S(=O)(=O)O)cc(S(=O)(=O)O)c23)cc1NC(=O)c1cccc(NC(=O)Nc2cccc(C(=O)Nc3cc(C(=O)Nc4ccc(S(=O)(=O)O)c5cc(S(=O)(=O)O)cc(S(=O)(=O)O)c45)ccc3C)c2)c1 | 6.7!
CCOc1cccc(/C=N/n2c(C)n[nH]c2=S)c1 | -
CC(C)NC(=O)CC(C)c1ccccc1 (centres undefined) | -
CCCN1N=C(C(C)(C)C)Cn2c1nc1c2c(=O)n(CCC)c(=O)n1C | -
Cc1cccc(C(=O)OC(C(=O)c2ccccc2)c2ccccc2)c1O (centres undefined) | -
CCSc1nnc(-c2ccccc2)n1-c1ccccc1 | -
O=C(CCCN1CCC(O)(c2ccc(Cl)cc2)CC1)c1ccc(F)cc1 | -
CC1(C)Cn2c(nnc2-c2ccccc2)S1 | -
O=C(NCc1ccco1)/C(=C/c1cn(-c2ccccc2)nc1-c1cccs1)NC(=O)c1ccccc1 | -
Cc1nnc(SCC(=O)N2CCc3ccccc32)[nH]c1=O | -
O=C(O)c1ccc2c3c(cccc13)C(=O)N(c1ccccc1O)C2=O | -
O=C(CCCN1CCC2(CC1)C(=O)NCN2c1ccccc1)c1ccc(F)cc1 | 56!
Cc1ccc(NC(=S)NC2CCS(=O)(=O)C2)cc1 (centres undefined) | -
CCc1ccc(C2C(C#N)=C(N)Oc3cc(C)oc(=O)c32)cc1 (centres undefined) | -
CN(C)Cc1c(O)ccc2c1O/C(=C\c1ccccc1)C2=O | 48
CCOC(=O)C1CCCN(S(C)(=O)=O)C1 (centres undefined) | -
Cc1cc(C(=O)Nc2sc(C)c(C)c2C(=O)NCc2cccnc2)no1 | -
SMILES | RVFV N-RNA FP
CS(=O)(=O)N1CCN(C(=S)NC2CCCCC2)CC1 | -
C/C=N/N=C1/NC(=O)C(CC(=O)Nc2cccc(C)c2C)S1 (centres undefined) | -
CCOc1ccc(S(=O)(=O)Nc2cccc(-c3ccc4nncn4n3)c2)cc1 | -
O=C(/C=C/c1ccco1)NC(=S)Nc1ccc2ccccc2c1 | -
COc1ccccc1C(=O)NCc1ccc2c(c1)cc(C)n2C | -
CCc1ccc(N2C(=O)CNC2=S)cc1 | -
COc1cc(NC(C)CCCN)c2ncccc2c1 (centres undefined) | -
COc1cc(CO)cc(Cl)c1OCC(N)=O | -
COc1ccc2nc3cc(Cl)ccc3c(Nc3cc(CN4CCCC4)c(O)c(CN4CCCC4)c3)c2n1 | -
O=C(CSC1=NS(=O)(=O)c2cc(F)ccc2N1)NC1CCCC1 | -
CCc1c(C#N)c(N)nc2sc(C(=O)OCc3ccccc3)c(N)c12 | -
CC1CCN(C(=O)/C=C/c2c(F)cccc2Cl)CC1 | -
CCN(CC)CCCC(C)Nc1c2ccc(Cl)cc2nc2ccc(OC)cc12 (centres undefined) | 34
Cc1cccc(NC(=O)c2cccc(C)c2)c1 | -
CCOc1ccc(-n2ccnc2SCC(=O)Nc2ccccc2)cc1 | -
Cc1ccc(N2CC(NC(=O)NCc3ccccn3)CC2=O)cc1 (centres undefined) | -
CNC(=O)COc1c(C)cc(SC)cc1C | -
COc1ccc2c(c1)O/C(=C\c1cccc(OC(=O)N3CCOCC3)c1)C2=O | -
O=C1C=CC(=O)C(c2ccc(C(=O)O)cc2)=C1 | 52
CCCC(=O)N(c1ccccc1)C1CC(C)Nc2ccccc21 (centres undefined) | -
CCN(CC)S(=O)(=O)c1ccc(NC(=O)Nc2ccc(F)cc2)cc1 | -
CCOC(=O)N1CCN(CC2=CCC3CC2C3(C)C)CC1 (centres undefined) | -
Brc1ccc(-c2nnc3sc(CN4CCc5ccccc54)cn23)cc1 | -
CC(C)=CC(=O)Nc1cc(Cl)ccc1C | -
COC(=O)c1c(NC(=O)c2cc3ccccc3o2)sc2c1CCCC2 | -
SMILES | RVFV N-RNA FP
CCC(=O)NCC(c1ccc2c(c1)OCO2)N1CCOCC1 (centres undefined) | -
Cc1ccc(N2C(=O)c3cccc4c(N5CCN(C)CC5)ccc(c34)C2=O)c2cccnc12 | 55
O=C(O)c1ccc(-c2ccccc2)cc1 | -
Cn1nnc(-c2ccc(C(=O)O)cc2)n1 | -
OC(c1ccccc1)(c1ccccc1)C1CCN(C(=S)NCc2ccco2)CC1 | -
CC1CCN(CC(=O)NCc2ccccc2)CC1 | -
COC(=O)C(=CC(C)C)C(=O)OC | -
Cc1cc(Br)c2c(c1)/C(=C1/SC(=S)N(N)C1=O)C(=O)N2C | -
COC(=O)C12CC3CC(CC(NC(C)=O)(C3)C1)C2 | -
O=C(CC1S/C(=N/N=C/c2ccco2)NC1=O)Nc1ccc(Cl)cc1 (centres undefined) | 73
CCCCc1cc(=O)oc2c(CN(C)C)c(O)ccc12 | -
CCOc1cc(C(=O)NC(C)(C)CC)cc(OCC)c1OCC | -
Clc1ccc2c(c1)NNc1nncn1-2 | -
CCCCNC(=O)C1CC(=O)N(c2ccc(Cl)cc2)C1 (centres undefined) | -
OCCN=Cc1[nH]c2ccccc2c1O | 55
CCOc1ccc(Cl)cc1S(=O)(=O)NC | -
CCNC(=O)CC1S/C(=N\N=C\c2ccc(C)o2)NC1=O (centres undefined) | -
Oc1ccc2nnc3c(Br)cnn3c2c1 | 41
O=C(Cc1cc(=O)[nH]c(=O)[nH]1)N1CCN(c2cccc(Cl)c2)CC1 | -
O=C1c2cccc3c(Cl)ccc(c23)C(=O)N1c1ccccn1 | -
CN1CCCN(Cc2ccccc2)CC1 | -
Oc1c(/C=N/n2cnnc2)sc2ccccc12 | -
Cc1nc2c(=O)oc3ccccc3c2n1C(C)C | -
CC(C)C(=O)Nc1cccc(C(=O)Nc2ccccc2)c1 | -
COc1cc2c(cc1NC(=S)Nc1ccc3c(c1)OCO3)oc1ccccc12 | -
CC(CN(C)C)CN1c2ccccc2CCc2ccccc21 (centres undefined) | -
O=C(O)CSc1nnc2n1-c1ccc(Cl)cc1NN2 | 56
OCCn1c(CN2CCCCC2)nc2ccccc21 | -

Screening data as filed in PubChem.
